# Experimental data from the supplement of paper PMC8728848.
# The full list was thinned out, with the strongest signals kept by preference.
# What was measured:
# Assay in all cases: glycan array binding signal (z-score within array); higher = stronger binding
# Conditions in all cases: glycan notation: IUPAC condensed, linker removed
# [1] = target: Neu5Ac(a2-3)Gal(b1-3)[Neu5Ac(a2-6)]GlcNAc(b1-3)[Fuc(a1-3)[Gal(b1-4)]GlcNAc(b1-6)]Gal(b1-4)Glc
# Summary of the method: (§1)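 Negative Z-scores can be read as non-binding. The Z-score is calculated within each array and then averaged across arrays of one protein sequence at different concentrations or buffers and across linkers. Arrays, 3228 in all, were curated from the Consortium for Functional Glycomics database and kept only where the protein sequence was available.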
# Neu5Ac(a2-3)Gal(b1-4)Glc = target: Neu5Ac(a2-3)Gal(b1-4)Glc
# Summary of the method: as §1
# [2] = target: Neu5Ac(a2-3)Gal(b1-4)[Fuc(a1-3)]GlcNAc(b1-3)GalNAc
# Summary of the method: as §1
# [3] = target: Neu5Ac(a2-6)Gal(b1-4)GlcNAc(b1-2)Man(a1-3)[Neu5Ac(a2-6)Gal(b1-4)GlcNAc(b1-2)Man(a1-6)]Man(b1-4)GlcNAc(b1-4)GlcNAc
# Summary of the method: as §1
# [4] = target: Neu5Ac(a2-6)Gal(b1-4)GlcNAc(b1-2)Man(a1-3)[Neu5Ac(a2-6)Gal(b1-4)GlcNAc(b1-2)Man(a1-6)]Man(b1-4)GlcNAc(b1-4)[Fuc(a1-6)]GlcNAc
# Summary of the method: as §1
# [5] = target: Neu5Ac(a2-6)Gal(b1-4)GlcNAc(b1-2)Man(a1-6)[Man(a1-3)]Man(b1-4)GlcNAc(b1-4)GlcNAc
# Summary of the method: as §1
# [6] = target: Neu5Ac(a2-6)Gal(b1-4)GlcNAc(b1-6)GalNAc
# Summary of the method: as §1
# [7] = target: Neu5Ac(a2-8)Neu5Ac(a2-3)Gal(b1-3)GalNAc(b1-4)[Neu5Ac(a2-8)Neu5Ac(a2-3)]Gal(b1-4)Glc
# Summary of the method: as §1
# [8] = target: Neu5Ac(a2-8)Neu5Ac(a2-8)Neu5Ac
# Summary of the method: as §1
# [9] = target: Fuc(a1-2)Gal(b1-3)GlcNAc(b1-2)Man(a1-3)[Fuc(a1-2)Gal(b1-3)GlcNAc(b1-2)Man(a1-6)]Man(b1-4)GlcNAc(b1-4)GlcNAc
# Summary of the method: as §1
# [10] = target: Fuc(a1-2)Gal(b1-3)GlcNAc(b1-3)GalNAc
# Summary of the method: as §1
# [11] = target: Fuc(a1-2)Gal(b1-3)GlcNAc(b1-3)[Fuc(a1-2)Gal(b1-3)GlcNAc(b1-6)]GalNAc
# Summary of the method: as §1
# [12] = target: Fuc(a1-2)Gal(b1-3)GlcNAc(b1-3)[Gal(b1-4)GlcNAc(b1-6)]Gal(b1-4)Glc
# Summary of the method: as §1
# [13] = target: Fuc(a1-2)Gal(b1-3)[Fuc(a1-4)]GlcNAc(b1-2)Man(a1-3)[Fuc(a1-2)Gal(b1-3)[Fuc(a1-4)]GlcNAc(b1-2)Man(a1-6)]Man(b1-4)GlcNAc(b1-4)[Fuc(a1-6)]GlcNAc(b1-4)[Fuc(a1-6)]GlcNAc
# Summary of the method: as §1
# Fuc(a1-2)Gal(b1-4)GlcNAc = target: Fuc(a1-2)Gal(b1-4)GlcNAc
# Summary of the method: as §1
# [14] = target: Fuc(a1-2)Gal(b1-4)GlcNAc(b1-2)Man(a1-3)[Fuc(a1-2)Gal(b1-4)GlcNAc(b1-2)Man(a1-6)]Man(b1-4)GlcNAc(b1-4)GlcNAc
# Summary of the method: as §1
# [15] = target: Fuc(a1-2)Gal(b1-4)[Fuc(a1-3)]GlcNAc(b1-3)GalNAc
# Summary of the method: as §1
# [16] = target: Fuc(a1-2)[Gal(a1-3)]Gal(b1-3)GlcNAc
# Summary of the method: as §1
# [17] = target: Fuc(a1-2)[Gal(a1-3)]Gal(b1-3)GlcNAc(b1-2)Man(a1-3)[Fuc(a1-2)[Gal(a1-3)]Gal(b1-3)GlcNAc(b1-2)Man(a1-6)]Man(b1-4)GlcNAc(b1-4)GlcNAc
# Summary of the method: as §1
# [18] = target: Fuc(a1-2)[Gal(a1-3)]Gal(b1-4)GlcNAc(b1-6)GalNAc
# Summary of the method: as §1
# [19] = target: Fuc(a1-2)[GalNAc(a1-3)]Gal(b1-4)GlcNAc(b1-3)Gal(b1-4)GlcNAc(b1-3)Gal(b1-4)GlcNAc
# Summary of the method: as §1
# [20] = target: Gal(b1-3)GalNAc(b1-3)Gal(a1-4)Gal(b1-4)Glc
# Summary of the method: as §1
# [21] = target: Gal(b1-3)GlcNAc(b1-2)Man(a1-3)[Gal(b1-3)GlcNAc(b1-2)Man(a1-6)]Man(b1-4)GlcNAc(b1-4)GlcNAc
# Summary of the method: as §1
# [22] = target: Gal(b1-3)GlcNAc(b1-2)Man(a1-3)[Gal(b1-3)GlcNAc(b1-2)Man(a1-6)]Man(b1-4)GlcNAc(b1-4)[Fuc(a1-6)]GlcNAc
# Summary of the method: as §1
# [23] = target: Gal(b1-3)GlcNAc(b1-2)[Gal(b1-3)GlcNAc(b1-6)]Man(a1-6)[Gal(b1-3)GlcNAc(b1-2)Man(a1-3)]Man(b1-4)GlcNAc(b1-4)GlcNAc
# Summary of the method: as §1
# [24] = target: Gal(b1-3)[Fuc(a1-4)]GlcNAc
# Summary of the method: as §1
# Gal(b1-4)Gal = target: Gal(b1-4)Gal
# Summary of the method: as §1
# [25] = target: Gal(b1-4)GlcNAc(a1-6)Gal(b1-4)GlcNAc
# Summary of the method: as §1
# [26] = target: Gal(b1-4)GlcNAc(b1-2)Man(a1-3)[Gal(b1-4)GlcNAc(b1-2)Man(a1-6)]Man(b1-4)GlcNAc(b1-4)GlcNAc
# Summary of the method: as §1
# [27] = target: Gal(b1-4)GlcNAc(b1-2)Man(a1-3)[GlcNAc(b1-4)][Gal(b1-4)GlcNAc(b1-2)Man(a1-6)]Man(b1-4)GlcNAc(b1-4)GlcNAc
# Summary of the method: as §1
# [28] = target: Gal(b1-4)GlcNAc(b1-2)Man(a1-6)[GlcNAc(b1-2)Man(a1-3)]Man(b1-4)GlcNAc(b1-4)GlcNAc
# Summary of the method: as §1
# [29] = target: Gal(b1-4)GlcNAc(b1-2)[Gal(b1-4)GlcNAc(b1-4)]Man(a1-3)[GlcNAc(b1-4)][Gal(b1-4)GlcNAc(b1-2)Man(a1-6)]Man(b1-4)GlcNAc(b1-4)GlcNAc
# Summary of the method: as §1
# GalNAc6S(b1-4)GlcNAc = target: GalNAc6S(b1-4)GlcNAc
# Summary of the method: as §1
# GlcA(b1-6)Gal = target: GlcA(b1-6)Gal
# Summary of the method: as §1
# [30] = target: GlcNAc(a1-4)Gal(b1-4)GalNAc
# Summary of the method: as §1
# [31] = target: GlcNAc(b1-2)Man(a1-3)[GlcNAc(b1-2)Man(a1-6)]Man(b1-4)GlcNAc(b1-4)GlcNAc
# Summary of the method: as §1
# [32] = target: GlcNAc(b1-2)[GlcNAc(b1-4)]Man(a1-3)[GlcNAc(b1-2)Man(a1-6)]Man(b1-4)GlcNAc(b1-4)GlcNAc
# Summary of the method: as §1
# GlcNAc(b1-3)Fuc = target: GlcNAc(b1-3)Fuc
# Summary of the method: as §1
# [33] = target: Man(a1-2)Man(a1-3)[Man(a1-2)Man(a1-6)]Man(a1-6)[Man(a1-2)Man(a1-2)Man(a1-3)]Man
# Summary of the method: as §1
# [34] = target: Neu5Ac(a2-3)Gal(b1-3)[Fuc(a1-4)]GlcNAc(b1-3)Gal(b1-3)[Fuc(a1-4)]GlcNAc
# Summary of the method: as §1
# [35] = target: Neu5Ac(a2-3)Gal(b1-4)GlcNAc(b1-3)Gal(b1-4)[Fuc(a1-3)]GlcNAc
# Summary of the method: as §1
# Neu5Ac(a2-3)GalNAc = target: Neu5Ac(a2-3)GalNAc
# Summary of the method: as §1
# [36] = target: Neu5Ac(a2-6)Gal(b1-4)GlcNAc(b1-2)Man(a1-3)[GlcNAc(b1-4)][Neu5Ac(a2-6)Gal(b1-4)GlcNAc(b1-2)Man(a1-6)]Man(b1-4)GlcNAc(b1-4)GlcNAc
# Summary of the method: as §1
# [37] = target: Neu5Ac(a2-6)Gal(b1-4)GlcNAc(b1-2)Man(a1-6)[Gal(b1-4)GlcNAc(b1-2)Man(a1-3)]Man(b1-4)GlcNAc(b1-4)GlcNAc
# Summary of the method: as §1
# [38] = target: Neu5Ac(a2-6)Gal(b1-4)GlcNAc(b1-2)Man(a1-6)[GlcNAc(b1-2)Man(a1-3)]Man(b1-4)GlcNAc(b1-4)GlcNAc
# Summary of the method: as §1
# [39] = target: Neu5Ac9Ac(a2-6)Gal(b1-4)GlcNAc
# Summary of the method: as §1
binder,measurement,setting,value
DC-ASGPR Long (Homo sapiens) (protein) MTRTYENFQYLENKVKVQGFKNGPLPLQSLLQRLRSGPCHLLLSLGLGLLLLVIICVVGFQNSKFQRDLVTLRTDFSNFTSNTVAEIQALTSQGSSLEETIASLKAEVEGFKQERQAGVSELQEHTTQKAHLGHCPHCPSVCVPVHSEMLLRVQQLVQDLKKLTCQVATLNNNASTEGTCCPVNWVEHQDSCYWFSHSGMSWAEAEKYCQLKNAHLVVINSREEQNFVQKYLGSAYTWMGLSDPEGAWKWVDGTDYATGFQNWKPGQPDDWQGHGLGGGEDCAHFHPDGGWNDDVCQRPYHWVCEAGLGQTSQESH,glycan array binding signal (z-score),[1],-0.251
same,glycan array binding signal (z-score),Neu5Ac(a2-3)Gal(b1-4)Glc,-0.302
same,glycan array binding signal (z-score),[2],0.105
same,glycan array binding signal (z-score),[3],-0.115
same,glycan array binding signal (z-score),[4],-0.343
same,glycan array binding signal (z-score),[5],-0.516
same,glycan array binding signal (z-score),[6],-0.224
same,glycan array binding signal (z-score),[7],-0.349
same,glycan array binding signal (z-score),[8],-0.221
CAA (Caragana arborescens) (protein) VAVEFDTFDNPDWDPRTKHIGIDVNSIRSNKTTQWGFWNRQVADVDISYEASSKTLNVSLYYPGESYIVTDVVDLKDILPEWVRIGF,glycan array binding signal (z-score),[9],4.07
same,glycan array binding signal (z-score),[10],-0.244
same,glycan array binding signal (z-score),[11],-0.242
same,glycan array binding signal (z-score),[12],-0.249
same,glycan array binding signal (z-score),[13],1.03
same,glycan array binding signal (z-score),Fuc(a1-2)Gal(b1-4)GlcNAc,-0.242
same,glycan array binding signal (z-score),[14],2.51
same,glycan array binding signal (z-score),[15],-0.238
same,glycan array binding signal (z-score),[16],-0.238
same,glycan array binding signal (z-score),[17],3.82
same,glycan array binding signal (z-score),[18],-0.248
same,glycan array binding signal (z-score),[19],-0.233
same,glycan array binding signal (z-score),[20],-0.24
same,glycan array binding signal (z-score),[21],6.61
same,glycan array binding signal (z-score),[22],5.29
same,glycan array binding signal (z-score),[23],5.63
same,glycan array binding signal (z-score),[24],-0.24
same,glycan array binding signal (z-score),Gal(b1-4)Gal,-0.24
same,glycan array binding signal (z-score),[25],-0.241
same,glycan array binding signal (z-score),[26],4.25
same,glycan array binding signal (z-score),[27],-0.106
same,glycan array binding signal (z-score),[28],5.87
same,glycan array binding signal (z-score),[29],-0.239
same,glycan array binding signal (z-score),GalNAc6S(b1-4)GlcNAc,-0.252
same,glycan array binding signal (z-score),GlcA(b1-6)Gal,-0.239
same,glycan array binding signal (z-score),[30],-0.239
same,glycan array binding signal (z-score),[31],5.92
same,glycan array binding signal (z-score),[32],7.33
same,glycan array binding signal (z-score),GlcNAc(b1-3)Fuc,-0.246
same,glycan array binding signal (z-score),[33],-0.246
same,glycan array binding signal (z-score),[34],-0.24
same,glycan array binding signal (z-score),[35],-0.242
same,glycan array binding signal (z-score),Neu5Ac(a2-3)GalNAc,-0.243
same,glycan array binding signal (z-score),[36],-0.251
same,glycan array binding signal (z-score),[37],3.9
same,glycan array binding signal (z-score),[38],5.95
same,glycan array binding signal (z-score),[5],0.262
same,glycan array binding signal (z-score),[6],-0.236
same,glycan array binding signal (z-score),[8],-0.249
same,glycan array binding signal (z-score),[39],-0.245
